CtBP-E1A blk: CtBP/E1A binding inhibition. actives 0.49% (n = 340,000). AID 651724. activity change, % (no concentration beside the values). AlphaScreen GST-E1A/His-CtBP binding, 1536-well; stronger effect = lower value; in the data active = activity change below about -65%; inconclusive = mostly about -30% to -63%; also: % is scaled to controls: 0 for no effect and ±100 for the full control effect
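Homogeneous bead-based format: GST-tagged E1A captured on glutathione donor beads, His-tagged CtBP on nickel acceptor beads; compounds precede bead addition by 2 h at 37 °C.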
HepG2 viability: HepG2 cytotoxicity, counter-screen for TGF-b inhibitors; HepG2 CAGA-GFP viability, ATP luminescence, 18 h; AID 588856; actives 0.76% (n = 410,000); Potency, µM (series often up to 46.1 µM), inactives show top-dose activity change, negative = cytotoxicity, actives largely listed as cytotoxic; also: potency is read from the fitted curve at half-maximal effect
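CellTiter-Glo luminescence gave cytotoxicity after 18 hours at 37 degrees C. The cells were HepG2 CAGA-GFP in 1% FBS DMEM, stimulated with 500 pg/mL TGF-beta after compound addition. %Activity was normalised to no-cell wells (complete cell-killing) and DMSO (no toxicity), and curves were fitted and classified.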
TGFb SMAD3 inh: inhibitors of TGF-b signaling. Potency, µM (top dose mostly 46.1 µM), for the others: at the highest dose activity, negative = inhibition, actives largely listed as inhibitors. actives 1.2% (n = 410,000). HepG2 CAGA-GFP TGF-b/SMAD3 reporter, GFP fluorescence, 18 h; TGF-beta stimulated, 500 pg/mL final; also: potency is read from the fitted curve at half-maximal effect; % is scaled to controls: 0 for no effect and ±100 for the full control effect; nearly all actives have a fitted effect of over 65% in size
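Inhibition of TGF-beta-driven CAGA-GFP reporter expression in HEPG2 cells is measured by cellular GFP fluorescence after 18 h stimulation with 500 pg/mL recombinant TGF-beta in 1% FBS medium at 37 degrees C.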
ATXN2 expr inh: reduces ATXN2 reporter expression in HEK-293 cells; AID 1745845; HEK-293 ATXN2-luciferase reporter, luminescence, 24 h; actives 0.72% (n = 360,000); Potency, µM (doses to about 57 µM), for the others: top-dose activity change, negative = inhibition, hits mostly inhibitors; also: potency is read from the fitted curve at half-maximal effect; % is scaled to controls: 0 for no effect and ±100 for the full control effect; nearly all actives have a fitted effect of over 55% in size
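ATXN2-luciferase reporter cells (luciferase flanked by upstream and downstream ATXN2 gene portions) were treated 24 h at 37 °C with compounds at up to 57 uM. SteadyGlo luminescence gave expression; GF-AFC fluorescence gave viability.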
Six1-Eya2 inh: blocks human Six1 binding to Eya2 | Q15475+O00167 | AlphaScreen GST-Six1/His-Eya2 binding, biochemical; stronger effect = lower value | activity change, % (test concentration not listed) | actives 0.56% (n = 360,000) | AID 651725; in the data active = activity change below about -65%; inconclusive = mostly about -30% to -63%; also: % is scaled to controls: 0 for no effect and ±100 for the full control effect
Target sequence (O00167 whole entry, looked up): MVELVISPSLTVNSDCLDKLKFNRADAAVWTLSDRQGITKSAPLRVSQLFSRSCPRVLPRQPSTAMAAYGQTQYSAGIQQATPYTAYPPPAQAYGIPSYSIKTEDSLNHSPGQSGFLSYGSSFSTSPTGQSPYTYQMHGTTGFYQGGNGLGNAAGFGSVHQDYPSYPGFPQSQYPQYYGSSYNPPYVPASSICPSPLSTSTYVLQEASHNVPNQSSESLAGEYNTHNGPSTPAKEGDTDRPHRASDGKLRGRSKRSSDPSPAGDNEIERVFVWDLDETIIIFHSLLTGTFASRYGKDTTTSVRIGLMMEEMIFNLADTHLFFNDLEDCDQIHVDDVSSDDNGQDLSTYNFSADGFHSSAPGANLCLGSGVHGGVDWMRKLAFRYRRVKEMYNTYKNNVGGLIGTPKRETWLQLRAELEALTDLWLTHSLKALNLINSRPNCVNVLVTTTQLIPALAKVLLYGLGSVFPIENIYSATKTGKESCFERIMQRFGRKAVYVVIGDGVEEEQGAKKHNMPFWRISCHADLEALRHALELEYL
Target sequence (Q15475 whole entry, looked up): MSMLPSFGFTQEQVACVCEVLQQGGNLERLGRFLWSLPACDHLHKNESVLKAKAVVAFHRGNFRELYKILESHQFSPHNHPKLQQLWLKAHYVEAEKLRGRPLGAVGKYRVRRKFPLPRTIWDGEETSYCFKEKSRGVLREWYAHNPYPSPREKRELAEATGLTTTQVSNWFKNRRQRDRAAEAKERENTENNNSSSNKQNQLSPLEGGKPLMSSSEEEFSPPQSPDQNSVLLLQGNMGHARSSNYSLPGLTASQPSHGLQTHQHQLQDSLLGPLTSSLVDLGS
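AlphaScreen luminescence read after one hour at 37 °C in darkness. Pin-transferred compounds met GST-Six1 and His-Eya2 protein (5X stock 250 nM/500 nM) plus glutathione donor and Ni-chelate acceptor beads (5X, 50 ug/mL).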
S2 tox: cell viability loss in ATXN counter-screen. S2 cells (HEK-293 line with an ATXN2-luciferase reporter) viability, CellTiter-Fluor protease fluorescence, 24 h. actives 0.49% (n = 400,000). Potency, µM (top dose mostly 56.7 µM), usual class: cytotoxic; also: potency is read from the fitted curve at half-maximal effect; nearly all actives have a fitted effect of over 40% in size
* hit, by the source's call; i = inactive; u = inconclusive; x = not tested or not shown; ! = not confirmed by another sample; [ ] = remark or other dose. Compounds with a hit are over-represented: about 2.8% of the library has one in this group of screens. Unless noted, calls follow the shape of the dose curve; as a rule, active = well fitted curve in the direction sought with a large enough effect; inconclusive = small, poorly fitted or top-dose-only effect, or another doubt; inactive = no such curve, though single readings can be large; an effect the other way counts as inactive or inconclusive.

SMILES | CtBP-E1A blk | HepG2 viability | TGFb SMAD3 inh | ATXN2 expr inh | Six1-Eya2 inh | S2 tox
Cc1c(C2=CCN(S(=O)(=O)c3ccc(CC(C)C)cc3)CC2)c2ccccc2n1CC(=O)N1CCCC1 | x | -23.4% | u | -14.8% | x | i
C(=N\Nc1nc2ccccc2[nH]1)/c1cccc2cccnc12 | x | -36.5% | u | x | -83.6* | u
COCCCNC(=O)CCc1c(C)nc2nc(-c3cc(OC)cc(OC)c3)nn2c1C | x | 0.0% | -19.0% | 5.0% | x | i
CCN1CCN(C(=O)Cn2ncc3c4ccccc4n(Cc4ccccc4F)c3c2=O)CC1 | x | -0.1% | -1.0% | 10.7% | x | i
O=S(=O)(Nc1ccc(F)cc1Cl)c1ccc(-c2cnc(C3CC3)o2)cc1 | x | -53.6% | 14.1µM* | x | -1.5 | i
CCCCNc1ccc(/C=C2\C=Cc3ccccc32)cc1 | x | -28.0% | -27.7% | x | x | x
CCOC(=O)C1=C(C)N=c2s/c(=C\c3ccc(OCC(=O)O)cc3)c(=O)n2C1c1ccccc1 (configuration not stated) | -2.0 | 10.4% | -1.9% | 0.4% | -28.7 | i
CC(C)CN(C(=O)CCNC(=O)c1ccc(Cl)cc1)C1CCS(=O)(=O)C1 (configuration not stated) | 2.4 | -1.3% | -1.3% | u | -0.7 | 28.2µM*
NC(=O)NC(=O)CC1S/C(=N/N=C2\CSC(=O)N2)NC1=O (configuration not stated) | -92.7* | -0.6% | 7.8% | 1.2% | -90.4* | i
Cc1c(C(=O)NC2CCCCCC2)sc2ncnc(NCC3CCCO3)c12 (configuration not stated) | x | x | x | x | x | i
O=c1c2c([N+](=O)[O-])cc([N+](=O)[O-])cc2sn1-c1ccc(Br)cc1 | -19.7 | -0.5% | 0.0% | -0.1% | u | i
Cc1ccc(/C=N/NC(=O)CNC(=O)c2cccs2)cc1 | 1.9 | -0.7% | 0.0% | 8.6% | 0.8 | i
CCCCCCCCCn1ccc(=N)cc1 | 7.5 | -2.9% | u | 2.12µM* | 13.9 | i
Cc1c(C(=O)N(C)Cc2nccs2)sc2ncnc(NCC3CCCO3)c12 (configuration not stated) | x | x | x | x | x | i
CCCCc1c(-c2ccccc2OC)ncn1CCc1ccccc1OC | -3.1 | x | x | u | -17.6 | 31.6µM*
Cc1ccc(C(=O)Nc2nc(C(N)Cc3ccc(C(F)(F)F)cc3)cs2)cc1 (configuration not stated) | 2.2 | 17.8µM* | u | u | 1.3 | x
CN(C)c1ccc(-n2cccc2)cc1 | u | -14.4% | 0.0% | -1.9% | -67.9* | i
COc1ccccc1Nc1c2c(nc3ccc(NC(=O)c4ccc(OC)c(OC)c4)cc13)CCCC2 | x | 22.4µM* | u | u | x | 25.1µM*
Cc1c(CC(=O)O)c(=O)oc2cc3occ(-c4ccccc4)c3cc12 | 0.0 | -13.8% | 0.5% | 10.6% | -3.4 | i
COc1ccc2o/c(=N/NC(=O)c3cccs3)c(C(N)=O)cc2c1 | -83.0* | -10.6% | 42.7% | 27.9% | u | i
COc1ccc(-c2nc(-c3ccccn3)ncc2S(C)(=O)=O)cc1 | 0.4 | 14.8% | -8.3% | 8.6%[11.3 µM] | -3.2 | i
O=C(CCc1ccccc1)NC1(Cc2ccccc2)CCN(CCCc2ccccc2)C1=O (configuration not stated) | -3.5 | -22.6% | 12.6µM* | u | 0.1 | u
Cc1ccnc(NS(=O)(=O)c2ccc(NC(=O)Nc3ccc(S(=O)(=O)Nc4nccc(C)n4)cc3)cc2)n1 | x | x | x | -9.4% | x | x
CCOc1ccc(NC(=O)c2c(NCc3cccs3)sc3c2CCC(C)C3)cc1 (configuration not stated) | x | -37.8% | u | u | x | i
CC(C)c1ccc(NC(=O)C2Cc3c(-c4ccc5c(c4)OCO5)ccnc3O2)cc1 (configuration not stated) | -4.6 | -6.3% | 26.6% | 6.8% | -20.5 | u
SMILES | CtBP-E1A blk | HepG2 viability | TGFb SMAD3 inh | ATXN2 expr inh | Six1-Eya2 inh | S2 tox
CCOc1cc(CNC(=O)c2ccc(C)c(NC(=O)c3nsc4ccccc34)c2)ccc1OC | x | 2.8% | -24.8% | 3.7% | x | i
Cc1ccc(C)c(N2CCN(C(=O)C(C)n3nc(C)c4sc5ccccc5c4c3=O)CC2)c1 (configuration not stated) | x | -27.0% | u | x | x | x
Cc1cccc(NC(=O)c2ccc(F)c(S(=O)(=O)NCc3ccco3)c2)c1 | -5.8 | -8.7% | -23.4% | -21.1% | -6.5 | i
O=C(Nc1ccccc1)c1nc(S(=O)(=O)Cc2ccccc2F)ncc1Cl | x | 7.08µM* | 3.16µM* | x | x | x
CN(C)c1ccc(C(c2ccc(N(C)C)cc2)C(O)c2ccccc2)cc1 (configuration not stated) | -2.0 | 1.5% | -25.5% | 9.1% | -65.2* | u
CCOC(=O)c1c(CC(C)C)csc1NC(=O)C(C)C | 37.2 | -38.2% | -13.1% | -8.9% | 31.0 | i
Cc1cccc(NC(=S)Nc2cccc(C)n2)n1 | -6.1 | -12.5% | -23.2% | -13.2% | -9.6 | i
O=C(NCCS(=O)(=O)c1ccc(C(F)(F)F)cn1)c1ccc(Cl)cc1 | x | x | x | 2.3% | x | x
COc1cc(OC)cc(-c2cc3nc(C)c(CCC(=O)NC(C)CCc4ccco4)c(C)n3n2)c1 (configuration not stated) | u | 3.5% | -8.1% | u | u | i
COc1cc(OC)c2c(-c3ccccc3)cc(=O)oc2c1C(CCN1CCN(c2ccccc2)CC1)c1ccc(N(C)C)cc1 (configuration not stated) | u | 3.4% | u | -0.3% | u | i
Cc1ccc(Cn2ccnc2SCC(=O)Nc2nc3ccccc3s2)cc1 | x | -33.0% | 11.2µM* | x | x | x
CCCCCCN(C(=O)CCl)c1ccccc1 | x | -114.6% | 22.4µM* | x | -3.0 | u
O=C1CSC(=S)N1/N=C/c1c(F)cccc1F | u | -0.3% | 5.0% | 0.0% | -20.1 | i
C=CCn1c(SCC(=O)c2[nH]c(C)c(C(=O)OCC)c2C)nc2scc(-c3ccc(OC)c(OC)c3)c2c1=O | -5.3 | -14.6% | u | 28.2µM* | -5.0 | x
Cc1ccc2[nH]c3c(c2c1)CCCC3C(N)=O (configuration not stated) | 4.6 | -5.1% | -12.7% | -1.9% | 5.7 | i

Screening results from PubChem.
